In PubChem BioAssay:
Activity calls are given as the source filed them.

Tested on: wheat germ agglutinin (Triticum aestivum), Alexa647-labelled
Assay: wheat germ agglutinin binders on compound microarrays, profiling panel, artefact control for SMM control-protein annotation, biochemical, small-molecule microarray, 635/667 nm fluorescence (AID 1140);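 note: score merges 667 nm feature emission with signal to noise over triplicate slides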
Conditions: WGA-A647 binding, 635 nm fluorescence, higher = more signal

Row | SMILES | composite z-score
1 | O=C1C[C@H](c2ccccc2)[C@H](c2ccc(Br)cc2)O1 | -0.236
2 | CO[C@H]1COC(=O)CC=C[C@@H](C)COC(=O)[C@H]2CCCN2C(=O)CC=C[C@H]1C | -0.604
3 | O=C(NN=C1C[C@@H](O)[C@@H](O)[C@@H]2[C@@H]3C(=O)N(Cc4ccccc4)C(=O)[C@@H]3CC[C@H]12)OCc1ccccc1 | 0.0185

Target: Luciferin 4-monooxygenase (Photinus pyralis) (UniProt P08659)
Sequence (P08659 whole entry, looked up): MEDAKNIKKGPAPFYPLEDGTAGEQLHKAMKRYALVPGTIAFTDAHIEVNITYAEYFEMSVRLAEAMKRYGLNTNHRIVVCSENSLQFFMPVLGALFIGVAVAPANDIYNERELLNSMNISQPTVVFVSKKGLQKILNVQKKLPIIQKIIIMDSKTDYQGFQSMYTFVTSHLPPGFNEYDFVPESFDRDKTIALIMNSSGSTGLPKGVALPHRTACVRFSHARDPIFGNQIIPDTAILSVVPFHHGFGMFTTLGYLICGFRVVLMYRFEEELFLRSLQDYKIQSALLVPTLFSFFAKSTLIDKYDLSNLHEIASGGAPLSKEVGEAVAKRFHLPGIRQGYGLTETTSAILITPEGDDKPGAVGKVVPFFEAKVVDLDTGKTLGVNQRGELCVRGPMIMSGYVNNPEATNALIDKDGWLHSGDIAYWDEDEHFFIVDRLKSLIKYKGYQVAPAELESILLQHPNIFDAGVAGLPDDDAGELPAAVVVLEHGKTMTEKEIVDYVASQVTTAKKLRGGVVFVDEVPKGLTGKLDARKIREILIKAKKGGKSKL
Assay: firefly luciferase enzyme inhibitors, primary screen, biochemical, luminescence, purified enzyme, 2006 set (AID 1141);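 note: cell-free assay with purified firefly luciferase at 100 ng per well in PBS; test concentration not given here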
Conditions: SteadyGlo luminescence, 30 min, higher = more signal, called active from +8 up or from −8 down

Row | SMILES | z-score
4 | CON=C(C)CCN1CCCCc2nc(C)c(C)cc21 | -0.518 (inactive)
5 | CCOC(=O)[C@H](Cc1ccccc1)NC(=O)CCC1CC(OC(=O)NCc2cccc3ccccc23)CC2(CCCC(COC(=O)NCC3CCCCC3)O2)O1 (some centres not stated) | 0.632 (inactive)
6 | CO[C@H]1COC(=O)CCC[C@H](C)[C@@H](OC)COC(=O)CC=C[C@@H]1C | 0.949 (inactive)
7 | C[C@H]1C=CCC(=O)OC[C@H](C)C(=O)N2CCC[C@H]2C(=O)OC1 | 1.32 (inactive)
8 | CC(=O)OC[C@H]1O[C@H](CCON=C(C)C)C=C[C@@H]1OC(C)=O | 0.654 (inactive)
9 | CC(C)[C@@H](OCc1ccccc1)[C@H](C)C=NO[C@@H](C)c1cn([C@H](CO)Cc2ccccc2)nn1 | -0.197 (inactive)
10 | O=C1C2=CC[C@H]3C(=O)N(C4CCCCC4)C(=O)[C@H]3[C@H]2[C@H](O)[C@@H]2O[C@H]12 | -0.389 (inactive)
11 | CC(C)(C)N1C(=O)[C@H]2[C@H]3[C@H](O)[C@H](O)CC(=NNC(=O)OCc4ccccc4)[C@H]3CC[C@H]2C1=O | 0.944 (inactive)
12 | CC(C)(C)N1C(=O)[C@H]2[C@H]3[C@H](O)[C@H](O)CC(=NNC(=O)OCc4ccccc4)[C@@H]3CC[C@H]2C1=O | -0.728 (inactive)
